Sampled rows, rich in hits. Any-hit rate of the full collection: about 6.9%.
M1 ag = M1 muscarinic receptor agonists, primary screen, CHO-M1 cells, Fluo-4 calcium, agonist mode. Fluo-4 calcium fluorescence; stronger effect = higher value. B-score at 10 µM. Muscarinic acetylcholine receptor M1. 3% of 64,000 active;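 active means fluorescence rise, raw or as B-score row- and column-corrected plate score, outside the 99.7% band of its plate's samples, either direction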
M1 antag = antagonists of rat M1 muscarinic receptor | Muscarinic acetylcholine receptor M1 (Rattus norvegicus), P08482 | CHO-M1 cells, Fluo-4 calcium, ACh EC80 antagonist mode; stronger effect = lower value | B-score at 10 µM | 3.4% of 64,000 active;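 active means calcium fluorescence response, raw or row-and-column corrected B-score, differing from the plate sample mean either way at a set confidence level, mostly lower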
FXIIa mix inh = human factor XIIa inhibitors, primary screen, biochemical, pooled compound mixtures, fluorogenic substrate; Coagulation factor XII (Homo sapiens), P00748; 0.2% of 62,000 active; purified FXIIa; inhibition, % at 5 µM;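 further: 0% = enzyme without compound and 100% = no enzyme blank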
FXIa inh mix = FXIa protease inhibitors in compound pools, primary screen, biochemical, 10-compound mixtures; inhibition, % at 5 µM; Coagulation factor XI (Homo sapiens), P03951; AID 680, 2007; purified FXIa, fluorogenic substrate, pooled mixtures; 0.19% of 62,000 active;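 further: each value is inhibition by a whole ten-compound pool holding the compound; 0% = enzyme with no mixture and 100% = wells lacking enzyme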
JNK3 blocker = JNK3 kinase activity inhibitors, primary screen, biochemical, human, purified enzyme; Mitogen-activated protein kinase 10 (Homo sapiens), P53779; HTS; inhibition, % at 8 µM; 0.61% of 60,000 active; AID 746, 2007; in the data active means inhibition above about 17%;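 further: 0% = DMSO and 100% = reference inhibitor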
Her2 expr inh = inhibitors of Her2 protein expression, primary screen, SKBR-3 cells, AlphaScreen, 66K library; Receptor tyrosine-protein kinase erbB-2 (Homo sapiens), P04626; SKBR-3 HER2 protein level, 18-24 h; stronger effect = lower value; HER2 level % of control, % at 10 µM; 0.69% of 65,000 active;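 active means HER2 level under 5% of the carrier-only control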;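 further: 100% = DMSO carrier and 0% = 500 nM PU-H71 HSP90 inhibitor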
Target sequence (P04626 whole entry, looked up): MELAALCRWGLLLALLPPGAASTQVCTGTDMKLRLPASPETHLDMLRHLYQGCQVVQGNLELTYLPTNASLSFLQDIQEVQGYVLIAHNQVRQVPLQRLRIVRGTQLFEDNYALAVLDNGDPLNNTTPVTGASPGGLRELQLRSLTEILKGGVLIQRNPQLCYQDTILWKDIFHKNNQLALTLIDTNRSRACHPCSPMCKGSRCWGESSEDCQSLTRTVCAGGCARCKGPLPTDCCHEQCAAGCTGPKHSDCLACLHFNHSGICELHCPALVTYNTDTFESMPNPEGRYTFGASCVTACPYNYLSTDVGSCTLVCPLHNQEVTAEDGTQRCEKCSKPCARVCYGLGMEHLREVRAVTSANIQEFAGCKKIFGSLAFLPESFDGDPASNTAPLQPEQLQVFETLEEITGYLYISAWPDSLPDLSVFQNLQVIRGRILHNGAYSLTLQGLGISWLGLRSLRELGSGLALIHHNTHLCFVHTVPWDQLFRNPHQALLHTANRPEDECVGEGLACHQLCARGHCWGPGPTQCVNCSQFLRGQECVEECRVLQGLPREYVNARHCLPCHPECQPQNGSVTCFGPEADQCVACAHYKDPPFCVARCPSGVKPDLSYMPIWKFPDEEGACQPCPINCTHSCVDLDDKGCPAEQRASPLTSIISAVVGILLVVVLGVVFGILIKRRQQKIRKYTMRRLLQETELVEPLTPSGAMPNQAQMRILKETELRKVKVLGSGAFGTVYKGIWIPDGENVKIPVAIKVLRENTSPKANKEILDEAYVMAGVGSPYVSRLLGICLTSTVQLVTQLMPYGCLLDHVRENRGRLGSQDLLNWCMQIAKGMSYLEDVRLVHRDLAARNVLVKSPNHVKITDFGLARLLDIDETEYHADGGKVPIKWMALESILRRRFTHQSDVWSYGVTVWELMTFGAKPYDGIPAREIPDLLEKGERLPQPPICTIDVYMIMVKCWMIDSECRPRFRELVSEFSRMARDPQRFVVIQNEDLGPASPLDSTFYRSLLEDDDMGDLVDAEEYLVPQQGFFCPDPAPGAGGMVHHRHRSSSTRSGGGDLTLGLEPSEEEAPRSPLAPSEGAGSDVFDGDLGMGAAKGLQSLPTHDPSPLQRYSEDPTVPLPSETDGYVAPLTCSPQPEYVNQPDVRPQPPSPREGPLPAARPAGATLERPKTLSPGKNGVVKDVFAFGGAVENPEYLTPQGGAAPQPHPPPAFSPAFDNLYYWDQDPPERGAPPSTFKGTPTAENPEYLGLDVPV
M1 antag conf = rat M1 muscarinic receptor antagonists, confirmation, CHO cells, Fluo-4 calcium, duplicate; shares compounds with M1 antag; AID 677, 2007; 43% of 1,700 active; calcium response (max-min fluorescence) at 10 µM; ACh EC80 antagonism; stronger effect = lower value;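 active means calcium response below the same-plate mean of wells given acetylcholine alone at its 80%-effect dose, minus 3 SD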;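 further: raw fluorescence intensity difference in arbitrary instrument units and not normalized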
mGluR4 antag = human mGluR4 response to M1 antagonist hits, M1 allosteric modulator project, cell-based, antagonist mode, secondary assay 1. shares compounds with M1 antag. CHO-mGluR4 calcium flux, Fluo-4 fluorescence, glutamate EC80; stronger effect = lower value. fluorescence response (max-min) at 10 µM. 0.9% of 1,700 active. AID 678, 2007;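 active means fluorescence response below the plate's average for near-maximal glutamate wells, less 3 SD of those wells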;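 further: raw unnormalized fluorescence span taken in the window right after glutamate addition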
* hit, by the source's call; . = no result shown. Unless noted, no stated cut-off is given here; in the data, active means inhibition above about 20% (passing the limit was not always enough); inactive means the rest.

SMILES | M1 ag | M1 antag | FXIIa mix inh | FXIa inh mix | JNK3 blocker | Her2 expr inh | M1 antag conf | mGluR4 antag
CCc1oc2ccccc2c1C(=O)CCN1CCCCC1 | 0.19 | -7.1* | -2 | 3 | -9 | 133 | 196* | 235
O=c1c2c3c(sc2nc2n1CCCC2)CCC3 | 0.15 | 0.52 | 4 | -2 | . | 88 | . | .
O=C(OCCN1CCCCC1)c1ccc(O)cc1 | -0.032 | -0.56 | 4 | 3 | 6 | 86 | . | .
CSc1ccc(C(C(C(=O)c2cccs2)N2CCOCC2)N2CCOCC2)cc1 (stereo not given) | 0.64 | -3.4* | 10 | 8 | 2 | 88 | 537 | 170
CCCCNC(=O)N1CCOCCOCCN(C(=O)NCCCC)CCOCC1 | 0.059 | -2.3* | . | . | -4 | 100 | 589 | 244
O=C(CN1CCSCC1)N1CCc2[nH]c3ccc(Br)cc3c2C1 | -0.14 | -11* | 0 | 2 | 0 | 65 | 124* | 230
CCNS(=O)(=O)c1ccc(NC(=O)Cc2ccc(F)cc2)cc1 | 0.056 | -5.5* | 8 | 3 | 1 | 81 | 561* | 197
CCOC(=O)C1=C(CS(=O)(=O)c2ccc(F)c(C)c2)NC(=O)NC1c1ccc(O)c(O)c1 (stereo not given) | 0.24 | -1 | 8 | -8 | 3 | 78 | . | .
Cc1cc(C(=O)OCC(=O)Nc2cc(C(F)(F)F)ccc2N2CCOCC2)c(C)o1 | 0.13 | -0.29 | -1 | 8 | -10 | 88 | . | .
CC(C)n1c(=N)c(C(=O)NCCc2ccccc2)cc2c(=O)n3ccccc3nc21 | 4.1 | -4.1* | . | . | 4 | 89 | 445* | 247
COc1ccc(N(CC(O)Cn2nnc3ccccc32)S(=O)(=O)c2ccc(C)cc2)cc1 (stereo not given) | -1.1 | -0.79 | -5 | -4 | 0 | 128 | . | .
O=C(C1CCC1)N1CCc2cc(S(=O)(=O)NC3CCCC3)ccc21 | -0.95 | -15* | -1 | 1 | 2 | 137 | 580 | 209
O=C(C1CCN(S(=O)(=O)c2cccc3cccnc23)CC1)N1CCCC1 | 0.3 | 0.054 | 12 | 3 | -3 | 79 | . | .
Cc1ccc(-c2ccc(CCC(=O)O)n2Cc2ccco2)cc1 | 0.62 | -0.37 | 10 | 5 | . | 103 | . | .
O=C(NC1CCCCCC1)C1CCN(c2nc3ccccc3o2)CC1 | -0.21 | -2.8 | -1 | 4 | 5 | 103 | . | .
Cc1ccc(S(=O)(=O)NC(CN2CCOCC2)=NCCNS(=O)(=O)c2ccccc2)cc1 | -1.9 | 0.24 | 11 | -2 | 2 | 91 | . | .
CC(C)NC(=O)C1(O)c2ccccc2NC(=O)N1c1ccc(Cl)c(Cl)c1 (stereo not given) | 0.73 | -1.9 | -1 | -3 | . | 64 | . | .
CN1CCN(CCN2CCn3c2nc2ccccc23)CC1 | 0.025 | 0.05 | 11 | -1 | -12 | 113 | . | .
Cc1ccc(S(=O)(=O)N2CCC(C(=O)NCCN3CCCCCC3)CC2)cc1 | -0.47 | -3.5* | 8 | 3 | 2 | 112 | 527* | 217
COc1ccc(-c2noc(CSc3nc(N)c(-c4ccccc4)c(=O)[nH]3)n2)cc1 | 0.93 | -3.4* | -8 | 4 | 1 | 75 | 628 | 290
N#Cc1nc(-c2cccs2)oc1NCc1ccccc1Cl | -0.086 | -0.28 | 6 | 6 | 2 | 93 | . | .
COc1ccc(CCNC(=O)CSc2nnc(-c3ccc(F)cc3)o2)cc1OC | 0.84 | -0.0069 | 4 | 11 | 9 | 105 | . | .

Compound activity: PubChem BioAssay, several laboratories
